Laboratory results as given in ChEMBL document CHEMBL3988442, “University of Dundee, Small-Polar-MMV Screening Library” (2021).
For some of these results: Measured potencies and affinities stand elsewhere.

What was measured:
Set-up in all cases: scale not given: direction of the effect not stated beside the values
[1] = target: Protein translocase subunit SecA (Escherichia coli (strain K12)) (UniProt P10408); assay: Assay to Identify E. coli SecA ATPase Inhibitors; assay type: functional; conditions: 30 µM
Chain of Protein translocase subunit SecA (Escherichia coli (strain K12)) (P10408 whole entry): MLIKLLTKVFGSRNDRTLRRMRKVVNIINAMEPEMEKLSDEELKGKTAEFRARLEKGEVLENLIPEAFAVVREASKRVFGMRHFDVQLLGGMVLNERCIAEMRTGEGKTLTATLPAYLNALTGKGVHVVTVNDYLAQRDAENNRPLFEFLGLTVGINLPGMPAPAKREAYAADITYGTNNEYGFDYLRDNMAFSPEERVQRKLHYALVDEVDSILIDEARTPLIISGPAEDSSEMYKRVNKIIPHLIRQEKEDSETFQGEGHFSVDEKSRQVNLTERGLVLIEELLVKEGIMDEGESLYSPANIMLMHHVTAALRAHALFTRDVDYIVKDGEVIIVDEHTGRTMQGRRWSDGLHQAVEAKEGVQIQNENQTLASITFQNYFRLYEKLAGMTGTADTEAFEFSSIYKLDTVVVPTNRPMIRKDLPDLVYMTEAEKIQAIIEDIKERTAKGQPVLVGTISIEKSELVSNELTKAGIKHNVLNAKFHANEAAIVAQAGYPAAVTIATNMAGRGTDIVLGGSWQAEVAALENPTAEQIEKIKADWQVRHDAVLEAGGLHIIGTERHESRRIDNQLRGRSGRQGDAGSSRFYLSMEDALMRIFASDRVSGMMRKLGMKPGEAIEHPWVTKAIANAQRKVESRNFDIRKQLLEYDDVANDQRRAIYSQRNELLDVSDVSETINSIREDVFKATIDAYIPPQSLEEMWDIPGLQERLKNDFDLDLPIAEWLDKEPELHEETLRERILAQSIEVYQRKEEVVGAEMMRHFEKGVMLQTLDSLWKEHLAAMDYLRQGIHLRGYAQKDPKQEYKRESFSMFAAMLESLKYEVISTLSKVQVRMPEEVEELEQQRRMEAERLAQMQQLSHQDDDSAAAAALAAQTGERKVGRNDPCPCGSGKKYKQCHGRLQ

[2] = target: T1, Ubiquitin-activating enzyme e1, putative (Leishmania donovani (strain BPK282A1)) (UniProt E9BSI1); assay: Leishmania donovani Ubiquitin Activating Enzyme (LdE1); assay type: functional; conditions: 30 µM
T1 sequence (whole entry): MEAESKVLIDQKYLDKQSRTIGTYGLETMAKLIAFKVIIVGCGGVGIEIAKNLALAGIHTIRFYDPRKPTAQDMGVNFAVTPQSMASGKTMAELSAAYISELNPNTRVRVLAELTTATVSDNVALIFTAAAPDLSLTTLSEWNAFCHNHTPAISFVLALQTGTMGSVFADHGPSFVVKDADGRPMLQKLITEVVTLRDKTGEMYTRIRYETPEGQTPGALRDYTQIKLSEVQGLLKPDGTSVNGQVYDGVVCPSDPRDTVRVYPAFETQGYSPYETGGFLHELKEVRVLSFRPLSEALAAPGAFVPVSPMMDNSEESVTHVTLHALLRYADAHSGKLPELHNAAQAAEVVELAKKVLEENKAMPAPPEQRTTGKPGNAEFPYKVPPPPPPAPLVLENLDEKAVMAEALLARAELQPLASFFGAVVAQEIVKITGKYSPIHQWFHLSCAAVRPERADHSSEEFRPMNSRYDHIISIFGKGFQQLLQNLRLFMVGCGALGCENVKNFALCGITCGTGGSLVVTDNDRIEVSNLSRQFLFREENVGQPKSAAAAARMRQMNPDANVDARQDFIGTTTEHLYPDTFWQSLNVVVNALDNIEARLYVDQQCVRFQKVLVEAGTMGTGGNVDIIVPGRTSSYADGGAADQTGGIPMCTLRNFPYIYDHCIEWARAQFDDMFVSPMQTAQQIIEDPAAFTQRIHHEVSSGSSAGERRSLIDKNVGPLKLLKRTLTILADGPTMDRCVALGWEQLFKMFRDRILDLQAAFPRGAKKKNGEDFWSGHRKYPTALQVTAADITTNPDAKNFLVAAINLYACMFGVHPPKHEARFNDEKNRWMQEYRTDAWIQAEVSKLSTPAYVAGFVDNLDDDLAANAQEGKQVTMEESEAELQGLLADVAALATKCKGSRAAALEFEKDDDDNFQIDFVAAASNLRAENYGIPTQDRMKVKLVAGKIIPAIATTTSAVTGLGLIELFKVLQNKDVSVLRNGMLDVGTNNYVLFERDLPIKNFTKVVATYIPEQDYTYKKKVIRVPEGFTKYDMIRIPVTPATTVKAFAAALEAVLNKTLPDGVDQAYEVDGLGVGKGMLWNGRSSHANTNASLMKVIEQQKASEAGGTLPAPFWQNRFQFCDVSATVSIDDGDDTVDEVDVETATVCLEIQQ

[3] = target: AMP-activated protein kinase, AMPK (Homo sapiens) (UniProt P54646+O43741+P54619+Q9UGJ0+Q9Y478+Q13131+Q9UGI9); assay: AMP-dependent Kinase enzyme assay. An in vitro enzyme assay that detects ADP turnover that is directly proportional to AMPK activity. This uses naive AMPK that is activated during the assay with MK-8722; assay type: functional; conditions: 30 µM
[4] = target: Sialic acid-binding Ig-like lectin 9 (Homo sapiens) (UniProt Q9Y336); assay: Hs-Siglec9 ALPHAscreen SOP 20170721; conditions: 10 µM
Chain of Sialic acid-binding Ig-like lectin 9 (Homo sapiens) (Q9Y336 whole entry): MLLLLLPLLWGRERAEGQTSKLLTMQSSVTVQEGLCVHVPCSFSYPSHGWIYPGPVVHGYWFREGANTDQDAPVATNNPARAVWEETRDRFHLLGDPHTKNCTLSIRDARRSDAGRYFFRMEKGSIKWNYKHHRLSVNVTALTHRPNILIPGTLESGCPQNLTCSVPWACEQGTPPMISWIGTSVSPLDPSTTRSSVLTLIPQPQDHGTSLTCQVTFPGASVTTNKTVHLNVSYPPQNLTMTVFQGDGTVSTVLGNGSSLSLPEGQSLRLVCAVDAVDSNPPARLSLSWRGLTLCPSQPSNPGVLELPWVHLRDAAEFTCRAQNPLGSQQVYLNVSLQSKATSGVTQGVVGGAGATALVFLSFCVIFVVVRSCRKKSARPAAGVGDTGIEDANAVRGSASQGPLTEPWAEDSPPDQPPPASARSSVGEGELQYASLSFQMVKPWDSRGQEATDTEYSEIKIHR

Trypanosoma cruzi = assay: Trypanosoma cruzi phosphomannomutase and mannose-1-phosphate guanylyltransferase assay; assay type: functional; conditions: 10 µM
[5] = target: T2, Arginase-2, mitochondrial (Homo sapiens) (UniProt P78540); assay: in vitro enzyme assay to detect the production of urea directly proportional to the activity of Arginase II; assay type: functional; conditions: 33.3 µM; note: in the data most compounds retested in dose-response had high values
T2 sequence (whole entry): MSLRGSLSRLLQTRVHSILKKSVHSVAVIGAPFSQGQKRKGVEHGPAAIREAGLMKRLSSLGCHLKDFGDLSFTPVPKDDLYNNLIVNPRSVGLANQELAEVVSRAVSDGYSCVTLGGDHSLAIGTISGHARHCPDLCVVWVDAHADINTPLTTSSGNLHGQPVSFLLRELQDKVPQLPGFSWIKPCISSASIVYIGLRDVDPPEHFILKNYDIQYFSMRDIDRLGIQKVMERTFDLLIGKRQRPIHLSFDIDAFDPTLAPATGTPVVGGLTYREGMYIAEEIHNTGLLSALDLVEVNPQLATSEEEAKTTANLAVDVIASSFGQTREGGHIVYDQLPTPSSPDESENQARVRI

[6] = target: T3, Proteasome subunit beta (Trypanosoma cruzi) (UniProt O96673); assay: Trypanosoma cruzi proteasome chymotrypsin-like activity (TcProtChymo) assay.; note: in the data most compounds retested in dose-response had high values; assay type: functional; conditions: 9.37 µM
T3 sequence (whole entry): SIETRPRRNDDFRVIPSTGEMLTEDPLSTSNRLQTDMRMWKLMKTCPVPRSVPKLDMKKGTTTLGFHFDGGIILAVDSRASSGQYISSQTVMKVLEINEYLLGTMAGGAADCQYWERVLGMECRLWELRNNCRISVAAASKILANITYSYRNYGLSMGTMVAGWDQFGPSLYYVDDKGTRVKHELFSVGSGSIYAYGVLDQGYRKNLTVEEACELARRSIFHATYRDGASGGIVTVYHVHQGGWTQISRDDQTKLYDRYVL

Homo sapiens = species on record: Homo sapiens; assay: To identify inhibition of the IFN signalling (Jak-Stat) pathway via expression of an eGFP reporter gene under the control of an IFN-stimulated response element (ISRE) containing MxA promoter.; assay type: functional; conditions: 30 µM
[7] = target: T4, Tyrosyl-tRNA synthetase, putative (Trypanosoma cruzi (strain CL Brener)) (UniProt Q4DSP6); assay: Trypanosoma cruzi tyrosyl tRNA synthetase (TcYRS) _High Tyrosine SOP; assay type: functional; conditions: 30 µM; note: in the data most compounds retested in dose-response had high values
T4 sequence (whole entry): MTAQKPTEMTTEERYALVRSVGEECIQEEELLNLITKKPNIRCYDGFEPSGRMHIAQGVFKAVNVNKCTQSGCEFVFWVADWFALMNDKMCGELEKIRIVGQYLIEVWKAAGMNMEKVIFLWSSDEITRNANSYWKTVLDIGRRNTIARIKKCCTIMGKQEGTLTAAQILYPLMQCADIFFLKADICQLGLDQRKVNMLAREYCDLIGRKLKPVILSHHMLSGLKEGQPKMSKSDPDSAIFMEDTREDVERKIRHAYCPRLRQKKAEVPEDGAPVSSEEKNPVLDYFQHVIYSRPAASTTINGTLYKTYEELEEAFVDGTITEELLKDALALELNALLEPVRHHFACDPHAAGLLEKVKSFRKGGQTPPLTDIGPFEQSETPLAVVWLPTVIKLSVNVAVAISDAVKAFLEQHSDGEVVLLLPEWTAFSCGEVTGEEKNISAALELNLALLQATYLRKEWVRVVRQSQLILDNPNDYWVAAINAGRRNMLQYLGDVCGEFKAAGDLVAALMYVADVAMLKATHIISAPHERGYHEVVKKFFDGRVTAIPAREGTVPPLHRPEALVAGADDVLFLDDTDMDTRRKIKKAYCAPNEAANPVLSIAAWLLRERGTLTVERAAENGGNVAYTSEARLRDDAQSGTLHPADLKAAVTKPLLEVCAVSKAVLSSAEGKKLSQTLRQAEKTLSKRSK

[8] = target: T4, Tyrosyl-tRNA synthetase, putative (Trypanosoma cruzi (strain CL Brener)); assay: Trypanosoma cruzi tyrosyl tRNA synthetase (TcYRS) SOP; assay type: functional; conditions: 30 µM
[9] = target: Chromo domain-containing protein 1 (Saccharomyces cerevisiae (strain ATCC 204508 / S288c) (Baker's yeast)) (UniProt P32657); assay: ScCHD-1 Enzyme Inhibition Assay; assay type: functional; conditions: 30 µM; note: in the data most compounds retested in dose-response had high values
Chain of Chromo domain-containing protein 1 (Saccharomyces cerevisiae (strain ATCC 204508 / S288c) (Baker's yeast)) (P32657 whole entry, the tested form may be a part): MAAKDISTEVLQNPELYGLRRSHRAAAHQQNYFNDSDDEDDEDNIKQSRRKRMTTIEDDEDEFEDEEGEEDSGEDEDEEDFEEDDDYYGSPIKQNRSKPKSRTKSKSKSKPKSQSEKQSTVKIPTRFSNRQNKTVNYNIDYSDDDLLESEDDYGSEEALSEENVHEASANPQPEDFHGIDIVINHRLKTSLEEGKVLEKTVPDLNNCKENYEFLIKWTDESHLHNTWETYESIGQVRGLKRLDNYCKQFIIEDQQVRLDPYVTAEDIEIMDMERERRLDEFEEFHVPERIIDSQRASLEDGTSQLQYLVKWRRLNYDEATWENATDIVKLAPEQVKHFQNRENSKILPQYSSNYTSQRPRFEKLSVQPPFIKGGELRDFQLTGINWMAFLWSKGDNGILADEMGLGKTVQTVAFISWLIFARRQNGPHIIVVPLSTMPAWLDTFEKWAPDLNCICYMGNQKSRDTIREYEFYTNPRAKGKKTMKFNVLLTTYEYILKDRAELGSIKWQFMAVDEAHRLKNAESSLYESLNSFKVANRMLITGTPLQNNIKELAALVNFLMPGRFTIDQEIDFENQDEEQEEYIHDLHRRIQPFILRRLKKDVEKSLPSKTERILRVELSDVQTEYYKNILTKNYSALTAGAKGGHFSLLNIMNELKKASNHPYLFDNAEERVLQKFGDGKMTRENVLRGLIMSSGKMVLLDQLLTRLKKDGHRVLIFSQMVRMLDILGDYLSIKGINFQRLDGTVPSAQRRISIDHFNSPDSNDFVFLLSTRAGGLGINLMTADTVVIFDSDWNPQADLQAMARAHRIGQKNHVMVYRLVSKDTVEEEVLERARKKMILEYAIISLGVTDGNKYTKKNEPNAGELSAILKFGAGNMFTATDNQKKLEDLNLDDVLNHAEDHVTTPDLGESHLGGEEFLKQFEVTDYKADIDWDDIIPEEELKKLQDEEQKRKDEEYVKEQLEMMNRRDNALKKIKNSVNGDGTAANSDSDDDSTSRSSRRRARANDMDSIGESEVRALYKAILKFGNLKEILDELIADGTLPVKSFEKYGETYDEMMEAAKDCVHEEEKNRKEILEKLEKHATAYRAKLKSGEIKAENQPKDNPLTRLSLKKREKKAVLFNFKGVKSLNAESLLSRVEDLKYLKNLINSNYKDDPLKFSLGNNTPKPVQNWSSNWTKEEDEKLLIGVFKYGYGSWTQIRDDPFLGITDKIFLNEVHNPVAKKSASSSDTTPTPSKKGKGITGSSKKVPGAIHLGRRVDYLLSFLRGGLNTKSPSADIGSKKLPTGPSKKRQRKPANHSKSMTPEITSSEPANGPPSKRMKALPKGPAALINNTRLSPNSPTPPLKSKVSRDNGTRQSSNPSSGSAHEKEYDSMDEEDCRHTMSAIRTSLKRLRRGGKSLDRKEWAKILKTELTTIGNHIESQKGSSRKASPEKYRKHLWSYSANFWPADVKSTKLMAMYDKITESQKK

Compound | Percent Effect [1] [%] | Percent Effect [2] [%] | Percent Effect [3] [%] | Percent Effect [4] [%] | Percent Effect (Trypanosoma cruzi) [%] | Percent Effect [5] [%] | Percent Effect [6] [%] | Percent Effect (Homo sapiens) [%] | Percent Effect [7] [%] | Percent Effect [8] [%] | Percent Effect [9] [%]
CN1C(=O)C[C@@H]2[C@@H]1CCN2S(=O)(=O)Cc1ccccc1 | 2.57 | 2.74 | 4.04 | 13.8 | -0.595 | 2 | 2.83 | 1.27 | 3.12 | 3.7 | 6.94
COc1ccc(CNC(C)c2ccc3[nH]c(=O)[nH]c3c2)cc1 (stereo not given) | 0.617 | -5.41 | -4.65 | 13.3 | 1.23 | -6.81 | 0.36 | 22.4 | 1.48 | 1.24 | -9.21
Cc1nc(C)n(C2CCCN(C(=O)c3ccc(NC4CC4)nc3)C2)n1 (stereo not given) | -2.93 | -5.41 | 2.71 | 10.3 | 2.14 | -4.25 | -3.77 | 8.24 | 1.98 | 6.1 | 4.04
Cn1ncc2c(=O)[nH]c(CN3CCCC3Cc3ccccc3)nc21 (stereo not given) | -2.29 | 15.8 | -0.517 | 3.61 | 9.62 | -3.24 | 2.28 | 9.4 | 8.37 | 18.5 | -6.42
O=C(NCc1cnc2n1CCN(Cc1ccsc1)CC2)C1CCC1 | -5.62 | 8.11 | -0.353 | 4.49 | 0.293 | 3.72 | 5.24 | -5.3 | 7.53 | 13.6 | -4.47
O=C(NCCOCC(F)(F)F)c1ccc(-c2ccco2)[nH]c1=O | -1.86 | 8.11 | 3.08 | 3.06 | -6.13 | -0.802 | 8.29 | 19.7 | 6.4 | 11.1 | -6.31
Cc1cnc2n(c1=O)C(CC(=O)NCc1cc(-c3cccs3)on1)CS2 (stereo not given) | -0.436 | 20.8 | 11.4 | -23.7 | 1.28 | 5.81 | 6.79 | 28.9 | 2.12 | 16.7 | -11
CCCOc1ccc(CNC(=O)N2CCC(C(N)=O)C2)cc1 (stereo not given) | -0.765 | 22.8 | -8.41 | -9.27 | -2.36 | 2.28 | 5.82 | -21.1 | 4.43 | 13.9 | -2.35
O=C(c1cc(=O)[nH]c(=O)[nH]1)N1CCCCC1c1nc2cc(F)ccc2[nH]1 (stereo not given) | -4.1 | 1.39 | 2.15 | -1.84 | 1.07 | 3.97 | 6.14 | -12.1 | 3.16 | 7.69 | -2.87
Cc1ccc(CS(=O)(=O)N2CC[C@H]3[C@H]2CCN3C)cc1 | 1.22 | 13.7 | -1.19 | 9.36 | 6.35 | -0.399 | 14.5 | -5.72 | 6.25 | 16.1 | -5.83
COc1cc(CCC(=O)NC2CC2)ccc1OCC(F)(F)F | -2.29 | 18.4 | -5.56 | -6.41 | -10.4 | 2.52 | 3.47 | 3.66 | 4.43 | 16.1 | -1.66
COc1ccc(C2CCCN2C(=O)NCCNc2ncccn2)cc1 (stereo not given) | 0.96 | 2.74 | -8.6 | -2.28 | -7.83 | 6.36 | 19.3 | 16.6 | 5.38 | 12.5 | -6.8
NC(=O)C1CCN(CCc2ccc(NC(=O)C3CCC3)cc2)CC1 | -4.73 | 8.11 | -5.62 | 9.13 | 2.14 | -0.554 | 2.87 | 6.62 | 6.93 | 23.2 | -5.51
CCS(=O)(=O)Nc1ccc(C(=O)NCCCN2CCCC2)cc1 | -2.09 | 13.2 | 2.99 | -3.93 | -3.8 | 0 | 19.1 | -9 | 4.25 | 7.79 | -4.55
Cc1nc(C)n(CC2CCCN2CC(=O)Nc2ccnn2C(C)C)n1 (stereo not given) | 3.15 | 18.4 | 16 | -8.63 | -8.31 | 2.16 | 14 | 1.93 | 5.42 | 16.1 | -6.21
CCOc1ccccc1-c1noc(CN2CC(n3cccn3)C2)n1 | -1.57 | 2.6 | 2.37 | -3.32 | 8.13 | -3.16 | 2.99 | 4.34 | 0.952 | 7.06 | -6.41
Cc1cnc(CN(C)C2CCN(CC(=O)Nc3c(C)n[nH]c3C)C2)o1 (stereo not given) | 3.19 | 20.2 | 14.2 | -1.23 | -9.54 | 6.84 | 6.63 | 33.5 | 5.42 | 8.86 | -4.79
Cn1cccc1CNC(=O)N(CCO)C1CCCc2ccccc21 (stereo not given) | -4.61 | -5.26 | -1.52 | 0.538 | 3.8 | -14.2 | 2.01 | 1.76 | 2.13 | 0 | -9.55
Cc1n[nH]c(C2CN(C(=O)c3cc(Cl)c[nH]3)CCO2)n1 (stereo not given) | -1.17 | 2.63 | 11.8 | -0.307 | -0.876 | -3.55 | 5.27 | -2.14 | 4.25 | 5.2 | 0.543
Cc1cc(OCC(=O)NC(C)c2ccc(N3CCOCC3)cc2)no1 (stereo not given) | -4.84 | 18.2 | -0.141 | 11.2 | 5.61 | -89.7 | 8.15 | -3.73 | 3.23 | 13.6 | -6.7
